This is a sample that favours compounds with a hit; in the whole collection about 4.2% have one here.
MCF10A rerep: A quantitative high throughput screen for small molecules that induce DNA re-replication in MCF 10a normal breast cells; MCF 10A DNA re-replication, Hoechst nuclear intensity, 48 h; Potency, µM (doses to about 46.1 µM), for the others: top-dose activity, positive = re-replication, actives largely listed as activators; AID 624296, 2012; hit rate 2.9% among 350,000; note: % of control where 0% means no effect; nearly all actives have a fitted effect of over 50% in size
SW480 rereplic: A quantitative high throughput screen for small molecules that induce DNA re-replication in SW480 colon adenocarcinoma cells. hit rate 1.8% among 340,000. SW480 DNA re-replication, Hoechst DNA content imaging, 48 h. Potency, µM (top dose mostly 46.1 µM), without a hit: top-dose re-replication activation, most hits filed as activators; note: % of control where 0% means no effect; nearly all actives have a fitted effect of over 55% in size
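Cells (250 per well) received 23 nL compound or DMSO by pin tool and were kept 48 hr at 37 C, 5% CO2. Nuclei were then stained with Hoechst for 40 min and scanned for DNA content.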
AT treatment: qHTS Assay for Identifying a Potential Treatment of Ataxia-Telangiectasia; hit rate 0.19% among 320,000; Potency, µM (highest dose often 57.5 µM), for the others: at the top dose activation, actives largely listed as activators; F2112 A-T fibroblasts, KAP-1 phosphorylation AlphaLISA; neocarzinostatin DNA damage 30 min before lysis; note: % of control where 0% means no effect; nearly all actives have a fitted effect of over 45% in size
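ATM-like activity read as KAP-1 phosphorylation via AlphaLISA donor/acceptor antibody pairs after lysis and 6 hr at 25C. Cells were ATM-null patient fibroblasts (F2112, hTERT), dosed 60 min, then exposed to the DSB inducer NCS for 30 min.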
Integrin act MD: qHTS for Activators of Integrin-Mediated Alleviation for Muscular Dystrophy; alpha7betagal myoblasts, beta-gal FDG fluorescence, 48 h; Potency, µM (doses to about 38.3 µM), inactives show at the highest dose activation, usual class: activators; hit rate 0.064% among 350,000; AID 624291, 2012;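 note: 100% = response of the positive control SU9516; nearly all actives have a fitted effect of over 60% in size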
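Alpha7betagal+/- myoblasts (passage 13) were plated 16-24 hr, then exposed to compounds (1:260 dilution of DMSO stock) for 48 hours at 37C. After MPER lysis, β-galactosidase reporter activity was read as FDG fluorescence (ex 480/em 540) after 30 minutes.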
Mito fusion act: qHTS Assay for Small Molecule Inhibitors of Mitochondrial Division or Activators of Mitochondrial Fusion | Potency, µM (top dose mostly 46.1 µM), inactives show top-dose growth rescue (activation), actives largely listed as activators | AID 485298, 2010 | S. cerevisiae fusion-defective mutant growth rescue, CellTiterGlo 48 h | hit rate 0.23% among 320,000; note: % of control where 0% means no effect; nearly all actives have a fitted effect of over 45% in size
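S. cerevisiae fusion-defective temperature-sensitive mutants (e.g. fzo1-1, mgm1-5) grown 48 h at 37C in YPEG (ethanol/glycerol non-fermentable) medium with 23 nl compound per well; growth rescue read as CellTiterGlo luminescence.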
Active calls of the source: *; ? = inconclusive; nt = no result given; [ ] = another dose, or the depositor's remark. Calls come from the whole dose curve; as a rule, active = well fitted activation curve with a large enough effect; inconclusive = small, poorly fitted or top-dose-only effect; inactive = no such curve, though single readings can be large or run the other way. Potency is the fitted concentration of half-maximal effect.

SMILES	MCF10A rerep	SW480 rereplic	AT treatment	Integrin act MD	Mito fusion act
O=C1c2cc(O)c(O)cc2OC(c2ccc(O)c(O)c2)C1O (stereo not given)	5%	-3%	nt	-14%	nt
Cc1ccccc1NC(=O)CN1CCC(C(=O)c2ccc3c(c2)OCCO3)CC1	3%	29%	2%	0%	-31%
COc1ccc(-c2sc3cc(OC)c(OC)cc3c2C#CC2(O)CCCCC2)cc1	?	0%	?	14%	?
COc1cccc(NC(=O)c2nc(S(C)(=O)=O)ncc2Cl)c1	5.8µM*	2.3µM*	0%	-59%	-34%
C=C(C)C(=O)Oc1ccc(N2C(=O)CCC2=O)cc1	-3%	1%	22µM*	-30%	-7%
O=C(c1ccc(Cn2c(=S)[nH]c3ccc(N4CCOCC4)cc3c2=O)cc1)N1CCN(c2ccc(F)cc2)CC1	4.6µM*	12%	1%	-33%	1%
CCC(c1ccc(O)c(O)c1)C(CC)c1ccc(O)c(O)c1 (stereo not given)	-13%	10µM*	nt	-65%	nt
Nc1c(S(=O)(=O)c2ccccc2)c2nc3ccccc3nc2n1CCN1CCOCC1	-43%	?	19%	-2%	1%
CN(C)Cc1cc2ccccc2c2c1COC2	11%	2%	?	9%	-6%
Cc1ccc(CSc2ncn(-c3ccccc3)n2)cc1	-3%	-3%	13%	25%	19%
CC(=O)Nc1ccc(NC(=O)C(=O)c2cn(CC(=O)N3CCCC3)c3ccccc23)cc1	9%	-5%	1%	6%	-1%
S=C(Nc1ccccc1Cl)N1CCCC(c2ccccc2)=N1	13µM*	?	8%	2%	19%
COCC(=O)Nc1ccc2c(c1)OCC(=O)N2Cc1ccc(C)cc1	23µM*	5%	2%	2%	0%
CCOc1ccc(-c2[nH]ncc2-c2ccc(OC)c(OC)c2)c(O)c1	?	2.6µM*	15%	-32%	17%
C/C(=N\Nc1nc(N2CCCCC2)nc(N2CCOCC2)n1)c1ccccc1O	?	12µM*	0%[11.5 µM]	-17%	4%
CCOc1ccc(-n2c(C)cc(C(=O)CCl)c2C)cc1	12µM*	9.2µM*	-2%	-64%	-7%
Nc1cccc(-n2nncc2-c2ccc(Cl)cc2)c1	nt	nt	15%	nt	-4%
CCOc1ccc(NC(=O)NNC(=O)c2cc3ccccc3cc2O)cc1	-2%	13%	6%	-21%	2%
O=C(CSc1nnc(-c2ccc(C(F)(F)F)cn2)s1)c1ccc(Cl)cc1	0%	-7%	-7%	10%	4%
O=C(c1nn2c(C(F)(F)F)cc(-c3ccco3)nc2c1Br)N1CCCc2ccccc21	9.2µM*	?	-9%	-28%	-2%
N=c1n(Cc2ccccc2)c2ccccc2n1CC(O)COc1ccccc1 (stereo not given)	26µM*	?	0%	-31%[7.66 µM]	-7%
Cc1cc(C)n(-c2nc(NCCN(C)C)c3c4c(sc3n2)COC(C)(C)C4)n1	?	?	-12%	0%	-6%
COc1ccc(S(=O)(=O)N2CCOCC2)cc1NC(=O)c1c(C)noc1C	nt	nt	nt	-10%	nt
COc1ccc(-c2cnc3ccccc3n2)cc1NC(=O)CNC(=O)c1ccccc1	?	28%	4%	-17%	1%
CCC(=O)NC(c1cccc([N+](=O)[O-])c1)c1c(O)ccc2ccccc12 (stereo not given)	4%	5%	-6%[11.5 µM]	21%	?
SMILES	MCF10A rerep	SW480 rereplic	AT treatment	Integrin act MD	Mito fusion act
COCc1cc(CN2CCN(CCCc3ccccc3)C(CCO)C2)ccc1OC (stereo not given)	14%	-2%	5%	0%	-2%
COc1cc(Nc2nc3c(N)cc(C(F)(F)F)cc3nc2-c2ccccc2)cc(OC)c1OC	-5%	-3%	nt	8%	nt
Cc1cccc(CN2CCc3c([nH]c4ccccc34)C2CC(C)C)n1 (stereo not given)	18µM*	?	-5%	-35%	3%
Cc1noc(/C=C/N(C)C)c1S(=O)(=O)N(C)CC(=O)N1CCc2ccccc21	?	-8%	7%	22%	-1%
O=C(O)c1ccc(N2C(=O)CSC2=S)cc1	17%	-10%	nt	-13%	nt
COc1ccc(O)c(CN2CCN(CCCc3ccccc3)C(CCO)C2)c1 (stereo not given)	0.23µM*	-6%	1%	10%	-2%
CCOc1cc(/C=C(/NC(C)=O)C(=O)O)cc(Cl)c1OCc1ccc(Br)cc1	?	8%	-1%	-8%	2%
COC(=O)c1ccc(/C=C(\C#N)C(=O)NC(C)c2ccccc2)cc1 (stereo not given)	18µM*	?	10%	-34%	-4%
Cc1ccc2c(c1)N(C(=O)CCC(=O)NCc1cccc(Cl)c1)CC(C)O2 (stereo not given)	1%	0%	-1%	7%	16µM*
C=CCN([C@H](C(=O)OC)C(C)C)S(=O)(=O)CCNCc1ccccc1	4%	-61%	nt	2%	nt
CCC(=O)NC(c1ccc(C)cc1)c1ccc2cccnc2c1O (stereo not given)	?	0.82µM*	-2%	-5%	9%
Cc1ccc(S(=O)(=O)Oc2ccc(/C=C(/NC(=O)c3ccccc3)C(=O)NCC(=O)O)cc2)cc1	-3%	6.5µM*	-2%	30%	0%
COc1ccc(C(C(=O)NC2CCCCC2)N(C(=O)c2sc(C)nc2C)c2ccc(C(C)=O)cc2)cc1 (stereo not given)	-4%	16%	6%	-34%	0%
CCCN(CC(=O)Nc1ccccc1OC)C(=O)Cn1c(=O)oc2ccccc21	1%	-62%	nt	2%	nt
COc1ccc(N2CC(C(=O)N/N=C/c3ccc(C)cc3)CC2=O)cc1 (stereo not given)	2.3µM*	5.2µM*	2%	-19%	-4%
O=C(O)C(SC(C(=O)O)c1ccccc1)c1ccccc1 (stereo not given)	-7%	-7%	nt	13%	nt
CC(C)CCC[C@@H](C)[C@H]1CC[C@H]2[C@@H]3CC[C@@H]4C[C@H](O)CC[C@]4(C)[C@H]3CC[C@]12C	1%	5%	nt	nt	nt
CCCCCCCC1c2c(c(C)c(C)oc2=O)Oc2c(C)c(C)oc(=O)c21	3%	-8%	1%	12%	-5%
O=c1cc(CN2CCN(C/C=C/c3ccccc3)CC2)c2cc(O)c(-c3ccccc3)cc2o1	13%	18µM*	2%	-20%	-52%
CC(CN1CCCC1)OC(=O)C(c1ccccc1)c1ccccc1 (stereo not given)	0.58µM*	?	-8%	-13%	-3%
O=C(NC(c1ccc(Cl)cc1)c1cc(Cl)c2cccnc2c1O)c1cccnc1 (stereo not given)	15µM*	2.6µM*	-12%	-29%	30%
CCc1cc(Cn2nc(-c3ccccc3)cc2C(=O)NCc2cccs2)on1	?	?	31%	-33%	13µM*
O=C(Nc1ccc2c(c1)CCC2)Nc1ccc2c(c1)OCO2	6%	5%	-1%	12%	17%
